In PubChem BioAssay one finds composite z-score and z-score data, which are given here for five molecules.

Experiment [1] relates to Wnt5a (protein binding on small-molecule microarray). In words: small molecules binding Wnt5a protein – biophysical, small-molecule microarray, 635/667 nm fluorescence, primary screen (AID 1142).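 Note: fluorescence read at 667 nm with signal to noise per printed feature.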 To be noted: 635 nm fluorescence, higher = more signal.
Experiment [2] is described as follows: ATP-based viability of Huh7 replicon cells – cell-based, CellTiter-Glo luminescence, basal, 48 h, cytotoxicity control for HCV replication inhibitor project, primary screen (AID 1143).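 Note: Huh7 hepatoma cells carrying a hepatitis C replication reporter with no stimulus; test concentration not given here.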 To be noted: higher = more signal, called active from +8 up or from −8 down. (Replicon systems follow genome replication, usually without infectious particles.)
The nature of experiment [3]: Pseudomonas biofilm growth suppression – PAO1 strain, BacTiter-Glo luminescence, LB-PBS, primary screen (AID 1144). The note with it: P. aeruginosa PAO1 biofilm, 12 h, higher = more signal.
Experiment [4] can be described thus: basal CRE-LacZ reporter activity in PC12 – cell-based, unstimulated, primary screen (AID 1145). To be noted: no forskolin, luminescence, 4.5 h, higher = more signal, called active from +8 up or from −8 down.
Experiment [5] in a line: forskolin-driven CRE-LacZ activity in PC12 – cell-based, CRE-LacZ reporter, forskolin-stimulated, primary screen (AID 1146).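 Note: PC12 cells with 6xCRE LacZ reporter stimulated by forskolin 10 µM; beta-galactosidase reporter signal reflecting CREB driven transcription.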 The note with it: luminescence, 4.5 h, higher = more signal, called active from +8 up or from −8 down.
In experiment [6] the target is Streptavidin (Streptomyces avidinii) (UniProt P22629). Kind of experiment: compounds binding control protein streptavidin – biophysical, small-molecule microarray, 635/667 nm fluorescence, artefact control for SMM compound annotation, primary screen (AID 1147).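 Note: signal reflects streptavidin binding to arrayed compounds as a control protein.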 The note with it: higher = more signal.
Chain of Streptavidin (Streptomyces avidinii) (P22629 whole entry, looked up): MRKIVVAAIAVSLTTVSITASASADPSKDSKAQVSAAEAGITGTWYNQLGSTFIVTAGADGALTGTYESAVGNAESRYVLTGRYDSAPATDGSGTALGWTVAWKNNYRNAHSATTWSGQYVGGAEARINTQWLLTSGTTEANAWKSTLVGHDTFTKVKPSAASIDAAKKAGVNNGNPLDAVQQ
Experiment [7] is described as follows: probe aInhba binding on compound microarray – biochemical, small-molecule microarray, 635/667 nm fluorescence, primary screen (AID 1148).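 Note: score merges 667nm spot fluorescence with signal-to-noise for antibody binding to printed compounds.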 To be noted: higher = more signal.
In experiment [8] the target is Torsin-1A (Homo sapiens) (UniProt O14656). In words: TOR1A wild-type binding on microarray – cell lysate, small-molecule microarray, lysate, 635/667 nm, primary screen (AID 1149). To be noted: COS7 hTOR1A-WT lysate, 635 nm fluorescence, higher = more signal.
Chain of Torsin-1A (Homo sapiens) (O14656 whole entry, looked up): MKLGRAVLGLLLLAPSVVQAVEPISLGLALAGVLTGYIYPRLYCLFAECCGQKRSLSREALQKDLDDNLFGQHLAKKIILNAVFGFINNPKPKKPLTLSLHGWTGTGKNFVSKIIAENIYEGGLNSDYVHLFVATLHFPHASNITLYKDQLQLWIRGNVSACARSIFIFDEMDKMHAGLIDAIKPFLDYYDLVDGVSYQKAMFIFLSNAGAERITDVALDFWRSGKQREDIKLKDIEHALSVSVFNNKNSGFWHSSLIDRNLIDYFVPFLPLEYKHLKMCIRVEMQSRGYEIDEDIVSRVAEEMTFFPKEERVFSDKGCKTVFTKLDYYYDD
For experiment [9] the target is unchanged. Kind of experiment: torsin A mutant lysate binding on microarrays – cell lysate, small-molecule microarray, COS7 lysate, 635/667 nm fluorescence, primary screen (AID 1150).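 Note: score pools 667 nm emission and signal to noise measuring lysate protein binding.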 To be noted: COS7 hTOR1A mutant lysate, 635 nm fluorescence, higher = more signal.
Experiment [10] deals with Sonic hedgehog protein (Shh). In words: Sonic hedgehog microarray binding compounds – biochemical, small-molecule microarray, 635/667 nm fluorescence, primary screen (AID 1151).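 Note: Shh protein binding to compounds spotted on small-molecule microarray slides; score combines spot fluorescence intensity with signal-to-noise across triplicate slides.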 The note with it: 635 nm fluorescence, higher = more signal.
Experiment [11] can be described thus: optical density shifts of acrAB sulA E. coli – strain DRC41, OD650, 48 h, E. coli filamentation inducer project, primary screen (AID 1152).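 Note: E. coli MC1000 strain DRC41 lacking acrAB efflux pump and sulA.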 The note with it: higher = more signal, called active from +8 up or from −8 down.
Experiment [12] can be described thus: probe aLefty1 binding on compound microarray – biochemical, small-molecule microarray, 635/667 nm fluorescence, primary screen (AID 1153).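 Note: score merges spot fluorescence with signal-to-noise ratio from the scanned slide images.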 To be noted: higher = more signal.
Experiment [13] can be described thus: plasmodial surface anion channel blockers, osmotic lysis – cell-based, P. falciparum Indochina, OD700, 1 h, primary screen (AID 1154). The note with it: P. falciparum Indochina infected RBC osmotic lysis, higher = more signal, called active from +8 up or from −8 down.
Experiment [14] can be described thus: plasmodial surface anion channel blockers, osmotic lysis – cell-based, P. falciparum Indochina, OD700, 2 h, primary screen (AID 1155).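 Note: lysis reports solute entry through the parasite surface anion channel PSAC.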 To be noted: P. falciparum Indochina infected erythrocytes, higher = more signal, called active from +8 up or from −8 down.
Experiment [15] in a line: changes in parasitized red cell lysis, either direction – P. falciparum Indochina, OD700, 3 h, PSAC antagonist project, primary screen (AID 1156). To be noted: P. falciparum-infected erythrocytes, osmotic lysis, higher = more signal, called active from +8 up or from −8 down.
The nature of experiment [16]: plasmodial surface anion channel blockers, osmotic lysis – cell-based, P. falciparum Indochina, OD700, 18 h, primary screen (AID 1157). The note with it: P. falciparum Indochina infected erythrocytes, osmotic lysis OD700, 18 h; higher = more signal, called active from +8 up or from −8 down.
A short description of experiment [17]: S6 kinase pathway phospho-S6 level changes – cell-based, A549, cytoblot, luminescence, serum-stimulated, primary screen (AID 1158).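 Note: serum-stimulated A549 lung adenocarcinoma cells; signal is phosphorylated S6 detected by cytoblot immunostaining with HRP secondary.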 The note with it: 5 h, higher = more signal.
In experiment [18] the target is NADPH oxidase 2 (Homo sapiens) (UniProt P04839). In words: compounds shifting NOX2 Amplex Red fluorescence – cell-based, HEK293-NOX2, PMA-stimulated, NOX inhibitor project, primary screen (AID 1159). Note: test concentration not given here. To be noted: 45 min, higher = more signal, called active from +8 up or from −8 down.
Chain of NADPH oxidase 2 (Homo sapiens) (P04839 whole entry, looked up): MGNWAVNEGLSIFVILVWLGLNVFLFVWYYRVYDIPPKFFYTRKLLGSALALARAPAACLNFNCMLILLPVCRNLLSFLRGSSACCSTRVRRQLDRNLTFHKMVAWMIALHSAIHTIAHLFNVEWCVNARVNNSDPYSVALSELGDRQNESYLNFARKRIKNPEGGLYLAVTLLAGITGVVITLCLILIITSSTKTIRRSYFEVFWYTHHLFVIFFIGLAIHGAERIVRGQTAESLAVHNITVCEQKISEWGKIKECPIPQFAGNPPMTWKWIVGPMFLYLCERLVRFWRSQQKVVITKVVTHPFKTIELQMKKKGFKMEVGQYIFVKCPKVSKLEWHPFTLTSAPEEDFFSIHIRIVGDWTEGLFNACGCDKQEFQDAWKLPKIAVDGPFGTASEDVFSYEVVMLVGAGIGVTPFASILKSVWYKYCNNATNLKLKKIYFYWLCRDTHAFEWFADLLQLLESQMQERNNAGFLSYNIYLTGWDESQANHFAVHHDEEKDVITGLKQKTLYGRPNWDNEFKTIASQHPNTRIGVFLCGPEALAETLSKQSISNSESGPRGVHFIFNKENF
Experiment [19] has as its target NADPH oxidase 4 (Homo sapiens) (UniProt Q9NPH5). In words: compounds shifting NOX4 Amplex Red fluorescence – cell-based, HEK293-NOX4, tetracycline-induced, NOX inhibitor project, primary screen (AID 1160). The note with it: HEK293-NOX4, Amplex Red H2O2 fluorescence, 45 min; higher = more signal, called active from +8 up or from −8 down.
Experiment [20] deals with NADPH oxidase 5 (Homo sapiens) (UniProt Q96PH1). Kind of experiment: compounds shifting NOX5 Amplex Red fluorescence – cell-based, HEK293-NOX5, NOX inhibitor project, primary screen (AID 1161). To be noted: HEK293-NOX5, ionomycin, 45 min, higher = more signal.
Chain of NADPH oxidase 5 (Homo sapiens) (Q96PH1 whole entry, looked up): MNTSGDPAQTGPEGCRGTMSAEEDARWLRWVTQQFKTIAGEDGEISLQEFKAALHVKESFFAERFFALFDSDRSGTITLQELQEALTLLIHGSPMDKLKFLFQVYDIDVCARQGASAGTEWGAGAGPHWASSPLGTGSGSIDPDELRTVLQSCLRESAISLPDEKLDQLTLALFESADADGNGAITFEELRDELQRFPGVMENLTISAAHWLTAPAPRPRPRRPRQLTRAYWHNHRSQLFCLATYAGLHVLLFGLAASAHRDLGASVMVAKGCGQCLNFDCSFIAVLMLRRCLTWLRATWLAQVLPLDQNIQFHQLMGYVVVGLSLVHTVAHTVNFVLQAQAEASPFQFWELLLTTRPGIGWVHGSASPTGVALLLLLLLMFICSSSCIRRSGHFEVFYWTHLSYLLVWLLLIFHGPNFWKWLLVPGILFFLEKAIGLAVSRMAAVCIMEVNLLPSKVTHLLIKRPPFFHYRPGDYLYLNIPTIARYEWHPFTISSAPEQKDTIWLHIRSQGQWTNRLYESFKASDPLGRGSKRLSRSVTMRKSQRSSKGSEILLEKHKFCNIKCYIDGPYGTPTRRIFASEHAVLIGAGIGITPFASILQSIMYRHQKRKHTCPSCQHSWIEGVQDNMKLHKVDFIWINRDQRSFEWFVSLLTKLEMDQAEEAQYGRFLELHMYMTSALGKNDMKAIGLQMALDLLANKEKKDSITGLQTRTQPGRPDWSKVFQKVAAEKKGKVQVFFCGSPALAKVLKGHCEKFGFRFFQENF

Active and inactive are the calls of the source. Unless noted, the rule behind the calls is not given here.

Chain of NADPH oxidase 4 (Homo sapiens) (Q9NPH5 whole entry, looked up): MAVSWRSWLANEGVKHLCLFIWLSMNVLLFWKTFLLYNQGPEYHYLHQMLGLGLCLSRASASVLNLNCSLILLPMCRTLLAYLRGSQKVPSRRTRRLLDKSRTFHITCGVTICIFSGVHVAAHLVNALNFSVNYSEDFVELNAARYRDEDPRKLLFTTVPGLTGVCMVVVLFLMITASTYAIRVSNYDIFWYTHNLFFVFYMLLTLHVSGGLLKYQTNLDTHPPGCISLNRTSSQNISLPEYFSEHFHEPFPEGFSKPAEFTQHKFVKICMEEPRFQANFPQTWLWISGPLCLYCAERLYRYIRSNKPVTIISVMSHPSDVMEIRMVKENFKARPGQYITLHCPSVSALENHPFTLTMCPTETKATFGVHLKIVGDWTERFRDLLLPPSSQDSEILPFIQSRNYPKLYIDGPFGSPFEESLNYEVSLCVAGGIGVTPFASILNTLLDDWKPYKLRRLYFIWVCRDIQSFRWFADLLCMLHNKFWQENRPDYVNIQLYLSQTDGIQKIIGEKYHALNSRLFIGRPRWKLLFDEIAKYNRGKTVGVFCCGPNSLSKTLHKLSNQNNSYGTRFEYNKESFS

With `CCCCC(=C=CC[C@H](O)c1ccccc1OCCO)CCO`, the composite z-score was -0.0677 in [1]; -0.356 in [6]; -0.0762 in experiment [7]; -0.309 with Torsin-1A (Homo sapiens) [8]; 0.0868 with Torsin-1A (Homo sapiens) [9]; 0.704 in experiment [10]. The molecule further returned a composite z-score in experiment [12] of -0.245. Further, the z-score in experiment [2] was -0.0854 (inactive); in experiment [3], 0.235 (inactive); in experiment [4], 4.29 (inactive); in experiment [5], 1.37 (inactive); in experiment [11], -0.0046 (inactive); in experiment [13] it was 4.53 (inactive). In addition, the z-score is 0.626 (inactive) in experiment [14]; -0.0542 (inactive) in [15]; 0.331 (inactive) in experiment [16]; -0.401 in [17]; -0.732 (inactive) in experiment [18]; -0.145 (inactive) in experiment [19]. The z-score in [20] was -1.55.
In the case of `COC(=O)[C@@]1(Cc2ccc(F)cc2)[C@H]2c3cc(C(=O)N4CCCC4)n(CCc4c[nH]c5cc(F)ccc45)c3C[C@H]2CN1C(=O)c1ccccc1`, the composite z-score turned out to be 1.43 in [1]; 1.12 in [6]; 0.0049 in experiment [7]; 1.2 in the experiment with Torsin-1A (Homo sapiens) [8]; 1.29 in the experiment with Torsin-1A (Homo sapiens) [9]; 0.0034 in experiment [10]. Also, the composite z-score in experiment [12] is 0.429. Moreover, the z-score in experiment [2] was -2.66 (inactive); in experiment [3], 0.449 (inactive); in [4], 0.197 (inactive); in experiment [5], 0.654 (inactive); in [11], -1.22 (inactive); in [13] it was 1.76 (inactive). Further, the z-score in experiment [14] was 0.456 (inactive); in experiment [15], 1.86 (inactive); in experiment [16], 0.984 (inactive); in [17] it was 0.593; in experiment [18] it was 0.361 (inactive); in experiment [19], 1.9 (inactive). In experiment [20], the z-score was found to be 2.01.
In the case of `CC(C)C[C@@H]1NC(=O)[C@@H]2C[C@H](C(=O)NCCCCCCNC(=O)CS)[C@H](c3ccc(O)cc3)N2C1=O`, the composite z-score in experiment [1] is 0.841; in [6], 0.813; in [7], -0.0933; with Torsin-1A (Homo sapiens) [8] it was 0.887; with Torsin-1A (Homo sapiens) [9], 1.21; in experiment [10] it was 2.21. This molecule came in with a composite z-score in experiment [12] of 0.197. Also, the z-score in [2] is -1.88 (inactive); in experiment [3], -0.00979 (inactive); in experiment [4], -0.268 (inactive); in experiment [5] it was -0.439 (inactive); in experiment [11] it was 0.81 (inactive); in experiment [13], 4.25 (inactive). In addition, the z-score in experiment [14] was -0.506 (inactive); in [15], 0.75 (inactive); in experiment [16], -1.54 (inactive); in experiment [17], 0.0377; in [18], 0.569 (inactive); in [19], 0.943 (inactive). For the same molecule, the z-score in experiment [20] was -0.706.
For the molecule `COC(=O)C(CC#Cc1ccc2c(c1)[C@]1(C(=O)N2)[C@H](c2ccc(OCCO)cc2)N2[C@H](c3ccccc3)[C@H](c3ccccc3)OC(=O)[C@H]2[C@@H]1C(N)=O)C(=O)OC`, the composite z-score was -0.0885 in [1]; 1.42 in experiment [6]; -0.0719 in [7]; 0.598 in the experiment with Torsin-1A (Homo sapiens) [8]; -0.127 in the experiment with Torsin-1A (Homo sapiens) [9]; -0.315 in [10]. The composite z-score in [12] was 0.0319. Moreover, the z-score in [2] is -2.24 (inactive); in experiment [3] it was -0.287 (inactive); in [4], -0.0246 (inactive); in experiment [5], 0.0658 (inactive); in [11], -0.763 (inactive); in [13] it was 3.9 (inactive). In addition, the z-score in experiment [14] was 1.36 (inactive); in experiment [15], -0.623 (inactive); in [16] it was 0.615 (inactive); in [17] it was -0.359; in [18], 1.56 (inactive); in experiment [19], 0.784 (inactive). Besides, the z-score in experiment [20] is 0.345.
As for `O=C1NC(=O)C2C1C=CC(C(O)C(c1ccccc1)c1ccccc1)N2Nc1ccccn1` (stereo not given), the composite z-score in experiment [1] is 0.367; in experiment [6], -0.0787; in [7], 0.096; with Torsin-1A (Homo sapiens) [8] it was 0.675; with Torsin-1A (Homo sapiens) [9], 1.06; in experiment [10], 0.676. The molecule further showed a composite z-score in experiment [12] of 0.228. Also, the z-score in experiment [2] is 0.604 (inactive); in experiment [3] it was -0.725 (inactive); in experiment [4], -0.898 (inactive); in experiment [5] it was -0.804 (inactive); in experiment [11], -0.332 (inactive); in experiment [13], 0.186 (inactive). Besides, the z-score in experiment [14] is 0.829 (inactive); in [15], 0.156 (inactive); in experiment [16], 0.853 (inactive); in experiment [17], -0.681; in [18], 0.738 (inactive); in [19], -2.13 (inactive). Also, the z-score in [20] is -1.47.
